# In all, about 1,200 compounds went through this assay and about 810 (68%) were called active. How the calls were made is not given here. The set was probably picked from earlier hits. The list is a sample of the results. Measured potencies and affinities stand elsewhere.
# Assay: TRPM1 promoter luciferase signal decrease, dose response, MITF inhibitor project, cell-based, SK-MEL-5, cherry-picked, set 3 (AID 493073)
# Details: SK-MEL-5 TRPM1 promoter luciferase, 24 h; series mostly up to 35 µM
row,Structure (SMILES),outcome
1,O=C1c2ccccc2CN1c1ccccc1,inactive
2,CC(=O)Nc1ccc2c(c1)ncn2-c1ccccc1,inactive
3,N#Cc1cnc2sc3ccccc3n2c1=N,inactive
4,CC1(C)CC(=O)c2cnc(N3CCc4ccccc43)nc2C1,inactive
5,O=C(NCCSc1ccccc1)c1ccccc1F,inactive
6,COc1ccc(-c2nc3n(c2C)Cc2ccccc2-3)cc1,inactive
7,COc1ccc(-c2cc(-c3ccccc3O)[nH]n2)cc1OC,inactive
8,COc1ccc(C(=O)Nc2nc3ccc(OC)cc3s2)cc1,inactive
9,CCCOc1ccc(C(=O)Nc2ccc3c(c2)OCCO3)cc1,inactive
10,CCOC(=O)c1ccc(NC(=O)CC2SCCNC2=O)cc1 (stereo not given),inactive
11,CCOC(=O)c1ccc(NC(=O)c2ccnn2C)cc1,inactive
12,Cc1ccc(NC(=O)c2ccc(OCC3CCCO3)cc2)c(C)c1 (stereo not given),inactive
13,COc1cc(/C=N/N=C(N)N)ccc1OCc1ccc(Cl)cc1,inactive
14,Cc1ccc2nc(-c3ccncc3)[nH]c2c1,inactive
15,CC(=O)N/C(N)=N/c1nc(=O)c2ccccc2s1,inactive
16,CCOc1ccc(N(CC(=O)Nc2ccc(OC)cc2)S(C)(=O)=O)cc1,inactive
17,COc1ccc(/C=N/NC(=O)Cc2cccs2)cc1,inactive
18,COc1ccc(NC(=O)c2scc(S(=O)(=O)C(C)C)c2N)cc1,inactive
19,Nc1c(-c2ccc(Cl)cc2)nnn1-c1ccccc1,inactive
20,CCSc1nc2c(cnn2-c2ccccc2)c(=O)n1N,inactive
21,CCn1nccc1C(=O)Nc1ccc(C)c(C)c1,inactive
22,O=C(CCNc1ccccc1)c1ccc2c(c1)OCO2,inactive
23,O=C(Cn1cnc2ccccc2c1=O)Nc1ccc2c(c1)OCCO2,inactive
24,O=C(Nc1ccc(F)c(Cl)c1)c1ccc2c(c1)OCO2,inactive
25,Cc1cccc(N(O)C(=O)Nc2cccc(Cl)c2)c1,inactive

row,Structure (SMILES),outcome
1,C=CCn1cccc(C(=O)Nc2ccc(C)c(Cl)c2)c1=O,inactive
2,CC(O)CNC(=O)C1CCN(Cc2ccc(OCc3ccccc3)cc2)CC1 (stereo not given),inactive
3,Nc1nc2ccccc2n1/N=C/c1ccc(-c2ccccc2)o1,inactive
4,Cc1c(/C=C/C(=O)c2ccc(Cl)s2)cnn1C,inactive
5,CCCCOC(=O)Nc1ccc2c(C)cc(=O)oc2c1,inactive
6,Cc1ccc(NC(=O)c2cc(-c3cccs3)on2)cc1,inactive
7,Cc1ccc2nc(N(CCCN(C)C)C(=O)c3ccc4c(c3)CCCC4)sc2c1,inactive
8,Cc1cc(C)c2sc(N(CCCN(C)C)C(=O)COc3ccc(Cl)cc3)nc2c1,inactive
9,CC(=O)N/C(N)=N/c1nc2cc(C)ccc2o1,inactive
10,CCOC(=O)c1cn2nc(Oc3ccccc3)ccc2n1,inactive
11,Cc1cn(CCC(=O)Nc2ccccc2N2CCOCC2)c2ccccc12,inactive
12,Clc1c(-c2ccccc2)nc2ccccn12,inactive
13,CCOC(=O)CSc1nc2cc(OCC)ccc2cc1C#N,inactive
14,C=CCNC(=O)Cn1nnc(-c2ccc(-c3ccc(OC)cc3)cc2)n1,inactive
15,O=C(Cn1cnc2c(oc3ccccc32)c1=O)c1ccccc1,inactive
16,c1ccc(Cc2cc(-c3ccccc3)on2)cc1,inactive
17,O=[N+]([O-])c1c(NCCCO)cc(Sc2ccc(Cl)cc2)c2nonc12,inactive
18,CC1CC2(C)Oc3ccccc3CC2C(C)C1CNCCCN(C)C (stereo not given),inactive
19,Cc1cc(C)c2c(N)c(C(=O)N/N=C/c3cccnc3)sc2n1,inactive
20,O=[N+]([O-])c1cccc(/C=N/Nc2ncc(Br)cn2)c1,inactive
21,Cc1ccc(NC(=O)c2cc3cccc([N+](=O)[O-])c3[nH]2)cc1,inactive
22,O=C(CC(=O)c1ccccc1)Nc1ccccn1,inactive
23,N/C(CS(=O)(=O)c1ccccn1)=N\OC(=O)c1ccccc1Cl,inactive
24,COc1ccc(NC(=O)c2cc3ccccc3[nH]2)cc1,inactive
25,COC(=O)[C@@H](C)NC(=O)c1ccc2oc(CCc3ccccc3)nc2c1,inactive

# Reference: PubChem BioAssay AID493073 (Broad Institute, 2011)
